From PubChem BioAssay
Shown are actives, neighbours in structure and some others; about 12% of the full set was active somewhere.
JMJD2A Tudor inh: qHTS Assay for Inhibitors of JMJD2A-Tudor Domain; Lysine-specific demethylase 4A (Homo sapiens), O75164; AlphaScreen JMJD2A-Tudor / H3K4me3 peptide binding; Potency, µM (top dose mostly 114 µM), for inactives: top-dose activity change, negative = inhibition, usual class: inhibitors; 390,000 compounds, 4.4% hits; AID 504339, 2011; note: potency is the fitted concentration of half-maximal effect; % is set by controls: 0 for no effect and ±100 for the full control effect; nearly all actives have a fitted effect of over 50% in size
BAZ2B block: qHTS Assay for Inhibitors of BAZ2B; AlphaScreen BAZ2B-H3K14Ac peptide displacement; 360,000 compounds, 4.4% hits; Bromodomain adjacent to zinc finger domain protein 2B (Homo sapiens), Q9UIF8; Potency, µM (series often up to 114 µM), inactives show top-dose activity change, negative = inhibition, usual class: inhibitors; note: potency is the fitted concentration of half-maximal effect; % is set by controls: 0 for no effect and ±100 for the full control effect; nearly all actives have a fitted effect of over 60% in size
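BAZ2B (50 nM) with biotin-H3(5-23)K14Ac peptide (50 nM) in PBS pH 7.4, 0.01% Tween-20, preformed 30 min, then compound 30 min at room temperature; top concentration 110uM. AlphaScreen streptavidin donor/nickel chelate acceptor beads (10 ug/mL final), 20 min dark, signal read.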
PI5P4K alpha inh: qHTS for Inhibitors of phosphatidylinositol 5-phosphate 4-kinase (PI5P4K) | PI5P4Kalpha enzyme, ADP-Glo luminescence, 60 min; active compounds read low | Phosphatidylinositol 5-phosphate 4-kinase type-2 alpha (Homo sapiens), P48426 | 330,000 compounds, 1.2% hits | max response, %; active = max response of -50% or lower; inconclusive = between -30% and -50%; inactive = -30% or higher; note: value at the top dose of about 77 µM; % is set by controls: 0 for no effect and ±100 for the full control effect
Target sequence (P48426 whole entry, looked up): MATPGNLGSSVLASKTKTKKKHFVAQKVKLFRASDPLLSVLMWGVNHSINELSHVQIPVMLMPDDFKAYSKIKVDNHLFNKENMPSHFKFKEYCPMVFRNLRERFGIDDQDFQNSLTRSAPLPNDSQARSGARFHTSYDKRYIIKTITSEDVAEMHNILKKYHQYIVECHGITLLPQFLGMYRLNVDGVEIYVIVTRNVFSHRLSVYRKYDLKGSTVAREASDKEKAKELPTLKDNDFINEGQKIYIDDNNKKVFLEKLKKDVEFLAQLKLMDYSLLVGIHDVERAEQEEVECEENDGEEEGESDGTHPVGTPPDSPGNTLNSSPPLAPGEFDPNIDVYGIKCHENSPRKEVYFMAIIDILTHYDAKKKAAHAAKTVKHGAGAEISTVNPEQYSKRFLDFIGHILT
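Controls without substrate or without enzyme flank wells where PI5P4Kalpha converts substrate using 5 microM ATP (final). Incubation lasts 60 minutes at room temperature; ADP formed is read by ADP-Glo luminescence.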
G9a inh: qHTS Assay for Inhibitors of Histone Lysine Methyltransferase G9a; Histone-lysine N-methyltransferase EHMT2 (Homo sapiens), Q96KQ7; G9a H3K9 monomethylation, AlphaScreen, 2 h; Potency, µM (series often up to 102 µM), for inactives: at the highest dose activity, negative = inhibition, actives largely listed as inhibitors; 350,000 compounds, 8.8% hits; AID 504332, 2011; note: potency is the fitted concentration of half-maximal effect; % is set by controls: 0 for no effect and ±100 for the full control effect; nearly all actives have a fitted effect of over 75% in size
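AlphaScreen detection with an anti-monomethyl H3K9 antibody quantified product after a 2 h room-temperature reaction containing 500 nM biotinylated H3K9 peptide, 20 µM SAM and 20 nM enzyme, which had been preincubated 15 min with compound.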
HP1b binding inh: HTS for Inhibitors of HP1-beta Chromodomain Interactions with Methylated Histone Tails; Chromobox protein homolog 1 (Homo sapiens), P83916; AlphaScreen HP1-beta / biotin-H3K9me3 peptide binding; Potency, µM (highest dose often 114 µM), inactives show at the top dose activity change, negative = inhibition, hits mostly inhibitors; 390,000 compounds, 0.56% hits; AID 540317, 2011; note: potency is the fitted concentration of half-maximal effect; nearly all actives have a fitted effect of over 70% in size
Target sequence (P83916 whole entry, looked up): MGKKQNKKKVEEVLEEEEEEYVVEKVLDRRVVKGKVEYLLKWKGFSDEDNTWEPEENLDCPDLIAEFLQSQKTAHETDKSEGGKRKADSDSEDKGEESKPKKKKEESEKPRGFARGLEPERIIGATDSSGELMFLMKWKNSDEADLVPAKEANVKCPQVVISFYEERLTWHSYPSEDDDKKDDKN
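AlphaScreen: HP1-beta (50 nM) preformed 30 min with biotin-H3(1-18)K9me3 peptide (50 nM) in PBS pH 7.4, 0.01% Tween-20. Compound added for 30 min at RT, then streptavidin donor/nickel chelate acceptor beads (10 ug/mL) for 30 min.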
PLK1 PBD inh: qHTS for Inhibitors of PLK1-PDB (polo-like kinase 1 - polo-box domain): Primary Screen; Serine/threonine-protein kinase PLK1 (Homo sapiens), P53350; AID 720504, 2013; Potency, µM, for the others: max response, negative = inhibition, actives largely listed as inhibitors; Plk1 PBD binding of FITC phosphopeptide, fluorescence polarization; 360,000 compounds, 2.8% hits; note: potency is the fitted concentration of half-maximal effect; series mostly up to about 57 µM; % is set by controls: 0 for no effect and ±100 for the full control effect; nearly all actives have a fitted effect of over 65% in size
The depositor's hits bear a star; [ ] = remark or other dose. Unless noted, calls come from the whole dose curve; as a rule, active = well fitted curve in the direction sought with a large enough effect; inconclusive = small, poorly fitted or top-dose-only effect, or another doubt; inactive = no such curve, though single readings can be large; an effect the other way counts as inactive or inconclusive.

Screening COc1ccc(N2CC(C(=O)NCc3ccco3)CC2=O)cc1 (centres undefined) returned JMJD2A Tudor inh inconclusive, BAZ2B block -13%, PI5P4K alpha inh -6, G9a inh 18µM*, HP1b binding inh 25% and PLK1 PBD inh -14%.
Screening COc1cc2c(cc1OC)C1C(=O)c3ccc4c(c3OC1CO2)CC(C(C)C)O4 (centres undefined) returned JMJD2A Tudor inh 45µM*, PI5P4K alpha inh 4, HP1b binding inh -28%[57 µM] and PLK1 PBD inh 4%.
For COc1ccccc1CC(=O)N1CCN(CCc2ccccc2)CC1 the results were JMJD2A Tudor inh -19%, BAZ2B block -17%, PI5P4K alpha inh -6, G9a inh 19%, HP1b binding inh 9% and PLK1 PBD inh -22%.
COc1ccc(-n2c(O)c(/C(C)=N/N3CCCCCC3)c(=O)[nH]c2=O)cc1 was read as JMJD2A Tudor inh 7%, BAZ2B block -3%, PI5P4K alpha inh -4, HP1b binding inh 13% and PLK1 PBD inh 0%.
Screening Nc1cc2nc3ccccc3nc2cc1N returned JMJD2A Tudor inh -8%, BAZ2B block inconclusive, PI5P4K alpha inh -28, G9a inh inconclusive, HP1b binding inh 2% and PLK1 PBD inh 6.7µM*.
Screening Cc1ccccc1-c1ccc2n1Cc1cnnn1-c1ccccc1-2 returned JMJD2A Tudor inh 50µM*, PI5P4K alpha inh 6, HP1b binding inh inconclusive and PLK1 PBD inh -8%.
COc1c(C=C2C(=O)NC(=O)NC2=O)c(CCN(C)C(=O)c2ccccc2)cc2c1OCO2 was read as JMJD2A Tudor inh -16%, BAZ2B block -3%, PI5P4K alpha inh 11, HP1b binding inh 24% and PLK1 PBD inh 27µM*.
`Nc1c(C(=O)Nc2ccc(Cl)c(C(F)(F)F)c2)sc2nc3c(cc12)N1CCC3CC1` gave JMJD2A Tudor inh 15%, BAZ2B block 10%, G9a inh 4%[59 µM] and HP1b binding inh 40%.
For CCC(CC)c1nnc(NC(=O)CC(C)c2ccccc2)s1 (centres undefined) the results were JMJD2A Tudor inh -14%, BAZ2B block 1%, PI5P4K alpha inh -3, G9a inh inconclusive, HP1b binding inh -14% and PLK1 PBD inh inconclusive.
Screening CCN(CC)C(=O)Cn1cc(S(=O)(=O)CC(=O)NCc2ccc(C)cc2)c2ccccc21 returned JMJD2A Tudor inh -3%, PI5P4K alpha inh -5, HP1b binding inh 46% and PLK1 PBD inh 4%.
For On1ccccc1=S the results were JMJD2A Tudor inh 3.5µM*, BAZ2B block -5%, PI5P4K alpha inh -100*, G9a inh 1.1µM*, HP1b binding inh inconclusive and PLK1 PBD inh inconclusive.
For COc1ccc(C=C2C(=O)N(C)C(=O)N(C)C2=O)cc1CSc1ccccn1 the results were JMJD2A Tudor inh inconclusive, BAZ2B block -23%, PI5P4K alpha inh inconclusive, G9a inh 45µM*, HP1b binding inh 40% and PLK1 PBD inh 6µM*.
`CCOC(=O)C1CCCN(c2ccc([N+](=O)[O-])c3nonc23)C1` (centres undefined) gave JMJD2A Tudor inh 7%, BAZ2B block inconclusive, PI5P4K alpha inh -2, G9a inh -3%, HP1b binding inh 22% and PLK1 PBD inh inconclusive.
`NCCCNCCSP(=O)(O)O` gave G9a inh -6%[12.7 µM].
`O=C1NC(=O)N(c2ccccc2)C(=O)/C1=C\c1ccc2c3c(cccc13)CC2` gave BAZ2B block inconclusive and G9a inh 7.1µM*.
Screening C[C@H](N)Cc1cccc(C(F)(F)F)c1 returned G9a inh 30µM*.
CN1CCN(S(=O)(=O)c2ccc(C3CCCCC3)cc2)CC1 was read as JMJD2A Tudor inh 89µM*, BAZ2B block 7%, PI5P4K alpha inh -1, G9a inh 8.9µM*, HP1b binding inh -8% and PLK1 PBD inh 1%.
CC12Cc3cn[nH]c3C=C1CCC1C2CCC2(C)C1CCC2(C)O (centres undefined) was read as JMJD2A Tudor inh -12%, PI5P4K alpha inh -5, HP1b binding inh 41% and PLK1 PBD inh -1%.
CCCNC(=O)N1[C@H]2CC[C@@H]1C(C(=O)OC)=C(c1ccc(F)cc1F)C2 was read as JMJD2A Tudor inh -17%, BAZ2B block 8%, PI5P4K alpha inh -1, G9a inh 0%[0.501 µM], HP1b binding inh 41% and PLK1 PBD inh -1%.
For Nc1ncnc2c1ccn2[C@@H]1O[C@H](CO)[C@@H](O)[C@H]1O the results were JMJD2A Tudor inh -11%, PI5P4K alpha inh 3, HP1b binding inh 45% and PLK1 PBD inh 1%.
For CC1=C[C@@H]2c3cccc4[nH]cc(c34)C[C@H]2N(C)C1 the results were JMJD2A Tudor inh -23%, BAZ2B block -26%, PI5P4K alpha inh 3, G9a inh 45µM*, HP1b binding inh 1%[57 µM] and PLK1 PBD inh inconclusive.
`COc1cc(CC2(CCc3ccncc3)C(=O)N(C)C(=O)N(C)C2=O)cc(OC)c1OC` gave JMJD2A Tudor inh -16%, BAZ2B block -15%, PI5P4K alpha inh 0, G9a inh 22µM*, HP1b binding inh 20% and PLK1 PBD inh 0%.
Screening CC12CCC(=O)C=C1CC(N1CC1)C1C2CCC2(C)C(O)CCC12 (centres undefined) returned JMJD2A Tudor inh -16%, PI5P4K alpha inh -3, HP1b binding inh 25% and PLK1 PBD inh -7%.
`CCOc1cc2c(cc1OCC)-n1cccc1C(c1cccc(OCC)c1O)NC2` (centres undefined) gave JMJD2A Tudor inh 45µM*, BAZ2B block inconclusive, PI5P4K alpha inh 1, G9a inh 45µM*, HP1b binding inh inconclusive and PLK1 PBD inh -5%.
Screening CCCOC(=O)c1cc2c(cn1)[nH]c1ccccc12 returned G9a inh 14%[59 µM].
Screening COc1ccc(Br)cc1CNCCc1ccc2c(c1)OCO2 returned JMJD2A Tudor inh 25µM*, PI5P4K alpha inh 3, HP1b binding inh inconclusive and PLK1 PBD inh -7%.
